Assay results reported in PubChem BioAssay AID1159580 (chemical genetic matrix, 2015).
Hit rate of the full screen: of about 5,500 compounds, about 2,000 (36%) were called active. About 18% were inconclusive and are not listed. No stated cut-off is given here; in the data, active means normalized growth mostly below about 0.91 (no sharp cut-off); inconclusive means no clear call, values can overlap the other calls; inactive means mostly above about 0.92. This is one part of the list.

Experiment: chemical genetic growth profiling, strain panel (AID 1159580);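 further: tested at 20 µM; growth read once vehicle control cultures reached saturation at 30 °C; 1 = growth at the plate median or of vehicle wells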
Settings: S. cerevisiae deletion strains, growth OD

Measured: normalized growth

CC(=O)Oc1ccc(-c2cc(=O)c3c(OC(C)=O)cc(OC(C)=O)cc3o2)cc1
inactive: locus YAL021C, strain ccr4, stronger effect = lower value 0.975 | locus YAL026C, strain drs2, stronger effect = lower value 0.947 | locus YAL030W, strain snc1, stronger effect = lower value 0.975 | locus YBL061C, strain skt5, stronger effect = lower value 0.965 | locus YBR009C, strain hhf1, stronger effect = lower value 0.96 | locus YBR023C, strain chs3, stronger effect = lower value 0.951 | locus YBR171W, strain sec66, stronger effect = lower value 0.955 | locus YBR231C, strain swc5, stronger effect = lower value 0.968 | locus YBR279W, strain paf1, stronger effect = lower value 0.974 | locus YCL011C, strain gbp2, stronger effect = lower value 0.963 | locus YCL016C, strain dcc1, stronger effect = lower value 0.974 | locus YCL061C, strain MRC1, stronger effect = lower value 0.988 | locus YCL069W, strain vba3, stronger effect = lower value 0.964 | locus YCR088W, strain abp1, stronger effect = lower value 0.966 | locus YDL005C, strain med2, stronger effect = lower value 0.977 | locus YDL040C, strain nat1, stronger effect = lower value 0.966 | locus YDR001C, strain nth1, stronger effect = lower value 0.965 | locus YDR069C, strain doa4, stronger effect = lower value 0.95 | locus YDR137W, strain rgp1, stronger effect = lower value 1 | locus YDR159W, strain sac3, stronger effect = lower value 0.935 | locus YDR195W, strain ref2 0.942 | locus YDR297W, strain sur2, stronger effect = lower value 0.976 | locus YDR334W, strain swr1, stronger effect = lower value 0.958 | locus YDR335W, strain msn5, stronger effect = lower value 0.982 | locus YDR392W, strain spt3, stronger effect = lower value 0.906 | locus YEL003W, strain gim4, stronger effect = lower value 0.961 | locus YEL037C, strain rad23, stronger effect = lower value 0.952 | locus YEL061C, strain CIN8 (second series), stronger effect = lower value 0.958 | locus YER015W, strain faa2, stronger effect = lower value 0.984 | locus YER016W, strain bim1, stronger effect = lower value 0.976 | locus YER111C, strain swi4, stronger effect = lower value 0.953 | locus YER155C, strain BEM2 (second series), stronger effect = lower value 0.957 | locus YFR010W, strain ubp6, stronger effect = lower value 0.957 | locus YGL167C, strain pmr1, stronger effect = lower value 0.965 | locus YGL173C, strain kem1, stronger effect = lower value 0.983 | locus YGL227W, strain vid30, stronger effect = lower value 0.955 | locus YGL240W, strain doc1, stronger effect = lower value 0.962 | locus YGL253W, strain hxk2, stronger effect = lower value 0.973 | locus YHR013C, strain ard1, stronger effect = lower value 0.92 | locus YHR027C, strain rpn1, stronger effect = lower value 0.982 | locus YHR142W, strain chs7, stronger effect = lower value 0.973 | locus YJL092W, strain hpr5, stronger effect = lower value 0.982 | locus YJL095W, strain BCK1 (second series), stronger effect = lower value 0.988 | locus YJL115W, strain asf1, stronger effect = lower value 0.954 | locus YJL129C, strain trk1, stronger effect = lower value 0.95 | locus YJL154C, strain vps35, stronger effect = lower value 0.961 | locus YJL164C, strain tpk1, stronger effect = lower value 0.964 | locus YJL166W, strain qcr8, stronger effect = lower value 0.971 | locus YJL187C, strain SWE1, stronger effect = lower value 0.976 | locus YKL160W, strain elf1, stronger effect = lower value 1.01 | locus YKR026C, strain gcn3, stronger effect = lower value 0.949 | locus YKR091W, strain srl3, stronger effect = lower value 0.97 | locus YLL001W, strain dnm1, stronger effect = lower value 0.997 | locus YLL026W, stronger effect = lower value 0.973 | locus YLL041C, strain sdh2, stronger effect = lower value 0.98 | locus YLR027C, strain aat2, stronger effect = lower value 0.96 | locus YLR221C, strain rsa3, stronger effect = lower value 0.958 | locus YLR258W, strain gsy2, stronger effect = lower value 0.977 | locus YLR262C, strain YPT6 (second series), stronger effect = lower value 0.999 | locus YLR320W, strain mms22, stronger effect = lower value 0.958 | locus YLR342W, strain FKS1, stronger effect = lower value 0.968 | locus YLR357W, strain rsc2, stronger effect = lower value 0.902 | locus YLR370C, strain arc18, stronger effect = lower value 0.958 | locus YLR384C, strain iki3, stronger effect = lower value 0.966 | locus YML120C, strain ndi1, stronger effect = lower value 0.967 | locus YMR058W, strain fet3, stronger effect = lower value 0.965 | locus YMR125W, strain sto1, stronger effect = lower value 0.955 | locus YMR129W, stronger effect = lower value 0.967 | locus YMR205C, strain PFK2, stronger effect = lower value 0.941 | locus YMR231W, strain pep5, stronger effect = lower value 0.975 | locus YNL071W, strain lat1, stronger effect = lower value 0.967 | locus YNL209W, strain ssb2, stronger effect = lower value 0.979 | locus YNL248C, strain rpa49, stronger effect = lower value 0.979 | locus YNL322C, strain KRE1 (second series), stronger effect = lower value 0.95 | locus YNR049C, strain mso1, stronger effect = lower value 0.953 | locus YOR001W, strain rrp6, stronger effect = lower value 0.987 | locus YOR070C, strain gyp1, stronger effect = lower value 0.977 | locus YOR080W, strain dia2, stronger effect = lower value 0.961 | locus YOR083W, strain WHI5, stronger effect = lower value 1.02 | locus YOR106W, strain vam3, stronger effect = lower value 0.986 | locus YOR265W, strain rbl2, stronger effect = lower value 0.981 | locus YOR270C, strain vph1, stronger effect = lower value 0.899 | locus YOR290C, strain snf2, stronger effect = lower value 0.899 | locus YPL051W, strain arl3, stronger effect = lower value 1 | locus YPL078C, strain atp4, stronger effect = lower value 0.984 | locus YPL106C, strain sse1, stronger effect = lower value 0.946 | locus YPL240C, strain hsp82, stronger effect = lower value 0.987
